Results on 34 molecules are retold here after PubChem BioAssay (NCI).

Where “and” joins values, the source holds several entries; their conditions need not be identical. Equal entries are not always repeated. Compounds without any hit were thinned out: in the full panel of roughly 83,000, 20% have a hit.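 Testing used 96-well plates and a 48-hour single-concentration exposure. Example: -40 means 40% of the starting cells died.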 Where a structure was tested more than once in an assay, its records may differ in their call. Calls of active or inactive are those of the source. Rule for the calls: active = growth percent below 10; inactive = the rest.

One test relates to SK-MEL-2 melanoma. The test can be described thus: NCI-60 one-dose screen, 48 h (100 = growth as untreated, 0 = no growth, -100 = all killed). The note with it: 10 µM unless noted.
Regarding `CCN1CCCC(Nc2cc(C)nc(/N=C(/N)Nc3ccc(Cl)c(Cl)c3)n2)C1` (stereo not drawn), the growth was -72.7% (active).
Consider `O=C(NOC(=O)c1ccccc1)c1ccccc1`, for which the growth is 97% (inactive).
On to `C(=N\Nc1ccc2ccccc2n1)/c1ccccn1`, for which the growth is 39.5% (inactive).
As for `CC(C)c1ccc(Nc2n[nH]c(=S)s2)cc1`, the growth is 111% (inactive).

The test system of a further test is EKVX NSCLC. The description is as above. As to conditions: 10 µM unless noted.
Turning to `Oc1ccc2ccccc2c1N=Nc1ccccn1`, the growth is 22.2% (inactive).
Regarding `OC(c1cc(-c2ccc(C(F)(F)F)cc2)nc(C(F)(F)F)c1)C1CCCCN1` (stereo not drawn), the growth was 27.2% (inactive) and 3.74% (active) and 67.6% (inactive).
As to `C/C(=N/NC(N)=S)c1ccc(C)cc1`, the growth is 53.9% (inactive).
As to `O=C(c1ccccc1)C(Br)[N+](=O)[O-]` (stereo not drawn), the growth was 96.5% (inactive).
Consider `CC(/C=N/NC(N)=S)Cc1ccc(C(C)C)cc1` (stereo not drawn), for which the growth is 80.5% (inactive).
For `Nc1cc(-c2ccccc2)ccc1O`, the growth was 96.4% (inactive).
Take `O=C(Cc1nc2cc(Cl)c(Cl)cc2nc1CC(=O)c1cccnc1)c1cccnc1`: the growth is 54% (inactive).
On the same count and under the same terms, as for `COc1cccc2c1C(=O)c1c(O)c3c(c(O)c1C2=O)C[C@@](O)(C(=O)CO)C[C@@H]3OC1CC(OC(C)=O)C(OC(C)=O)C(C)O1` (stereo partly drawn), the figure is 30.5% (inactive); as for `O=[N+]([O-])c1ccc([I+]c2ccccc2)cc1`, -62.4% (active); as for `O=C1C=CC(=O)N1c1ccccc1`, 99.6% (inactive).
In the case of `O=[N+]([O-])CC(O)c1ccccc1` (stereo not drawn), the growth is 113% (inactive).
Take `CCN(CC)CCNc1ccc([N+](=O)[O-])c2sc3ccccc3c(=O)c12`: the growth is 23.1% (inactive).
The same measure, in the same setting: as for `COc1cc(NC(=O)C2=C(C)NC(C)=C(C(=O)Nc3cc(OC)c(Cl)cc3OC)C2c2cccc([N+](=O)[O-])c2)c(OC)cc1Cl`, the figure is 28.7% (inactive).
In the case of `c1ccc(C2NCCNC2c2ccccc2)cc1` (stereo not drawn), the growth was 103% (inactive).
Consider `O=[N+]([O-])c1ccc(Oc2ccccc2Cl)c([N+](=O)[O-])c1`, for which the growth is 104% (inactive).
In the case of `O=C(O)c1ccc2c(c1)C(=O)c1ccccc1C2=O`, the growth was 102% (inactive).
`CCN1CCCC(Nc2cc(C)nc(/N=C(/N)Nc3ccc(Cl)c(Cl)c3)n2)C1` (stereo not drawn): the growth was 31.4% (inactive).
The same measure, in the same setting: for `O=C(NOC(=O)c1ccccc1)c1ccccc1` the value was 95.7% (inactive); for `C(=N\Nc1ccc2ccccc2n1)/c1ccccn1`, 20.7% (inactive).
The same measure, in the same setting: for `O=C(CCl)N1c2ccccc2Sc2c1ccc1ccccc21` the value was 96.1% (inactive).

The test system of another test is SN12C renal. Described as above. As to conditions: 10 µM unless noted.
With `Oc1ccc2ccccc2c1N=Nc1ccccn1`, the growth is 35.4% (inactive).
Regarding `OC(c1cc(-c2ccc(C(F)(F)F)cc2)nc(C(F)(F)F)c1)C1CCCCN1` (stereo not drawn), the growth is -50.3% (active) and -86.4% (active) and 28.5% (inactive).
Consider `C/C(=N/NC(N)=S)c1ccc(C)cc1`, for which the growth was 87.4% (inactive).
With `N#Cc1c2ccccc2nc2ccccc12`, the growth was 93.5% (inactive).
Take `O=C1CSC(=S)N1Cc1cccnc1`: the growth is 103% (inactive).
On to `O=C(c1ccccc1)C(Br)[N+](=O)[O-]` (stereo not drawn), for which the growth was 103% (inactive).
For the molecule `CC(/C=N/NC(N)=S)Cc1ccc(C(C)C)cc1` (stereo not drawn), the growth was 69.8% (inactive).
On to `Nc1cc(-c2ccccc2)ccc1O`, for which the growth was 104% (inactive).
Regarding `Oc1c(C(Nc2ccccc2)c2ccccc2)ccc2cccnc12` (stereo not drawn), the growth is 54.6% (inactive).
Turning to `O=C(Cc1nc2cc(Cl)c(Cl)cc2nc1CC(=O)c1cccnc1)c1cccnc1`, the growth was 75% (inactive).
For the molecule `COc1cccc2c1C(=O)c1c(O)c3c(c(O)c1C2=O)C[C@@](O)(C(=O)CO)C[C@@H]3OC1CC(OC(C)=O)C(OC(C)=O)C(C)O1` (stereo partly drawn), the growth was -6.25% (active).
Take `O=[N+]([O-])c1ccc([I+]c2ccccc2)cc1`: the growth was -56.2% (active).
`O=C1C=CC(=O)N1c1ccccc1`: the growth is 84.4% (inactive).
Still for that read-out and setting: for `O=[N+]([O-])CC(O)c1ccccc1` (stereo not drawn) the value was 101% (inactive); for `CCCCCCCCCCCCNCCCc1ccccc1`, 62.9% (inactive); for `CN=C(N)N/N=C(\C)c1ccc2c(c1)Cc1ccccc1-2`, -40.5% (active).
With `CCN(CC)CCNc1ccc([N+](=O)[O-])c2sc3ccccc3c(=O)c12`, the growth was 28.5% (inactive).
Turning to `O/N=C1\c2ccccc2-c2ccc(F)cc21`, the growth was 94.4% (inactive).
Take `COc1cc(NC(=O)C2=C(C)NC(C)=C(C(=O)Nc3cc(OC)c(Cl)cc3OC)C2c2cccc([N+](=O)[O-])c2)c(OC)cc1Cl`: the growth was 32.2% (inactive).
On the same count and under the same terms, as for `CCN(CC)CCNC(Cc1ccccc1)c1ccc(OCc2ccccc2)cc1` (stereo not drawn), the figure is 73.2% (inactive).
For `c1ccc(C2NCCNC2c2ccccc2)cc1` (stereo not drawn), the growth was 102% (inactive).
The same measure, in the same setting: for `COC(=O)Nc1nc2ccc(C3(c4ccc(F)cc4)OCCO3)cc2[nH]1` the value was 41.4% (inactive).
As for `O=[N+]([O-])c1ccc(Oc2ccccc2Cl)c([N+](=O)[O-])c1`, the growth was 90.4% (inactive).
Consider `O=C(O)c1ccc2c(c1)C(=O)c1ccccc1C2=O`, for which the growth is 94.6% (inactive).
For `C=C(C(N)=O)C(N)C(=O)O` (stereo not drawn), the growth is 108% (inactive).
Take `CCC[CH2][Sn]1([CH2]CCC)[O]C2C(CO)OC(n3ccc(N)nc3=O)C2[O]1` (stereo not drawn): the growth was -52.6% (active).
Consider `COc1cc2c(c(OC)c1OC)-c1ccc(NCc3ccccc3)c(=O)cc1[C@@H](NC(C)=O)CC2`, for which the growth is 20.3% (inactive).
With `CCN1CCCC(Nc2cc(C)nc(/N=C(/N)Nc3ccc(Cl)c(Cl)c3)n2)C1` (stereo not drawn), the growth is 1.64% (active).
As for `CN=C(N)N/N=C(\c1ccccc1)c1ccc(Br)cc1`, the growth was 16.2% (inactive).
Consider `O=C(NOC(=O)c1ccccc1)c1ccccc1`, for which the growth was 108% (inactive).
Still for that read-out and setting: for `O=[n+]1c2ccccc2n([O-])c2cc(Cl)ccc21` the value was 62.3% (inactive); for `C(=N\Nc1ccc2ccccc2n1)/c1ccccn1`, 17.7% (inactive); for `O=C(CCl)N1c2ccccc2Sc2c1ccc1ccccc21`, 73.8% (inactive).
Take `CC(C)c1ccc(Nc2n[nH]c(=S)s2)cc1`: the growth was 98.2% (inactive).
